The values below come from ChEMBL document CHEMBL2218924, “A broad activity screen in support of a chemogenomic map for kinase signalling research and drug discovery” (Biochem J, 2013).

Assay [1] addresses T1, MAP kinase-activated protein kinase 5 (Homo sapiens) (UniProt Q8IW41).
T1 sequence (whole entry): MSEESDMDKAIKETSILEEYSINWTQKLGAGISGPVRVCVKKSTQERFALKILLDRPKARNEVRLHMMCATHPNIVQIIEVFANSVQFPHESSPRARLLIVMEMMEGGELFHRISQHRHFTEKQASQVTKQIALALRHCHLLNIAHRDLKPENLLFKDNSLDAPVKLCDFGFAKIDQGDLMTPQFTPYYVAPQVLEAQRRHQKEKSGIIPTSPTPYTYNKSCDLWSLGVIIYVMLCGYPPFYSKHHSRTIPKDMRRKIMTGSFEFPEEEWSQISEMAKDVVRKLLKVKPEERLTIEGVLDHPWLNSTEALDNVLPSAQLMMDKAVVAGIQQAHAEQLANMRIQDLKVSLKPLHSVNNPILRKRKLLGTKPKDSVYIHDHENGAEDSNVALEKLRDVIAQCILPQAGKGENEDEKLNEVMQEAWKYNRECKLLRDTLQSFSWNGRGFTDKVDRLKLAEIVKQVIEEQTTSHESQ
As to conditions: at 1 µM.

In assay [2] the target is T1, MAP kinase-activated protein kinase 5 (Homo sapiens). As to conditions: at 10 µM.
Assay [3] concerns the target Serine/threonine-protein kinase N2 (Homo sapiens) (UniProt Q16513). Conditions: at 1 µM.
Assay [4] has the same target. As to conditions: at 10 µM.
The target in assay [5] is Tyrosine-protein kinase FRK (Homo sapiens) (UniProt P42685). As to conditions: at 1 µM.
Assay [6] has the same target. As to conditions: at 10 µM.
Assay [7] concerns the target T2, Phosphorylase b kinase gamma catalytic chain, liver/testis isoform (Homo sapiens) (UniProt P15735).
T2 sequence (whole entry): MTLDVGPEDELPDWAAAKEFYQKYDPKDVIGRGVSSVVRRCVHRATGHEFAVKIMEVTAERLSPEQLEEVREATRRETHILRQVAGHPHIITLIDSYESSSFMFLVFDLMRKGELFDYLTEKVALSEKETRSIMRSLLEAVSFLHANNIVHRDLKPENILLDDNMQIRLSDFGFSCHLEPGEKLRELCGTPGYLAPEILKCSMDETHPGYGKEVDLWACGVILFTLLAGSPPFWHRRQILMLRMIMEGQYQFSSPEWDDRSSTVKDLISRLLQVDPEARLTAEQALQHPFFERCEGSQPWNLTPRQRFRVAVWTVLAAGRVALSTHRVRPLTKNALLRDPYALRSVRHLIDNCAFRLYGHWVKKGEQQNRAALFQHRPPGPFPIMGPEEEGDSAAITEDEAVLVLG
As to conditions: at 1 µM.

Assay [8] concerns the target T2, Phosphorylase b kinase gamma catalytic chain, liver/testis isoform (Homo sapiens). Conditions: at 10 µM.
Assay [9] deals with Serine/threonine-protein kinase pim-1 (Homo sapiens) (UniProt P11309). Conditions: at 1 µM.
The target is the same in assay [10]. As to conditions: at 10 µM.
Assay [11] deals with Serine/threonine-protein kinase pim-2 (Homo sapiens) (UniProt Q9P1W9). As to conditions: at 1 µM.
Assay [12] addresses Serine/threonine-protein kinase pim-3 (Homo sapiens) (UniProt Q86V86). Conditions: at 1 µM.
The target is the same in assay [13]. Conditions: at 10 µM.
The target of assay [14] is T3, cGMP-dependent protein kinase 1 (Homo sapiens) (UniProt Q13976).
T3 sequence (whole entry): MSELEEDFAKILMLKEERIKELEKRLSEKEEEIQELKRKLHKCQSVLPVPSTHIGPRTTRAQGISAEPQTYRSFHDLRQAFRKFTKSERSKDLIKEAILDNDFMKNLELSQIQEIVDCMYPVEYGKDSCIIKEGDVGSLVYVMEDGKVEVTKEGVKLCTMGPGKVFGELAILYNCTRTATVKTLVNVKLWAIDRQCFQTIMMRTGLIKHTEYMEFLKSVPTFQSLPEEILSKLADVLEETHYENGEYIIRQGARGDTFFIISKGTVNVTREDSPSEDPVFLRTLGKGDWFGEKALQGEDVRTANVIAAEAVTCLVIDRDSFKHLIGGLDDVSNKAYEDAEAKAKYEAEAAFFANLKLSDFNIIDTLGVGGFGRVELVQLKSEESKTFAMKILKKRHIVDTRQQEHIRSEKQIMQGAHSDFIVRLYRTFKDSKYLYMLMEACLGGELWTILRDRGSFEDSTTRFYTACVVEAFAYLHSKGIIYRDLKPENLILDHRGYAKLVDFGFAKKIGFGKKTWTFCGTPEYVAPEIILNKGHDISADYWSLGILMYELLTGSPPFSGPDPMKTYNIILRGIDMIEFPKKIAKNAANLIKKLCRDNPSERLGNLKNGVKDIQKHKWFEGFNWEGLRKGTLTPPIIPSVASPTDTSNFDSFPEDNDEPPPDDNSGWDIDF
Conditions: at 1 µM.

For assay [15], the target named is T3, cGMP-dependent protein kinase 1 (Homo sapiens). Conditions: at 10 µM.
Assay [16] has the same target. Conditions: at 1 µM. This is another data set of the same source.
The target is the same in assay [17]. Conditions: at 10 µM. The source holds these as a separate data set.
In assay [18] the target is Serine/threonine-protein kinase pim-2 (Homo sapiens) (UniProt Q9P1W9). Conditions: at 10 µM.
In assay [19] the target is Serine/threonine-protein kinase PLK1 (Homo sapiens) (UniProt P53350). As to conditions: at 1 µM.
The target is the same in assay [20]. As to conditions: at 10 µM.

Sequence of Serine/threonine-protein kinase N2 (Homo sapiens) (Q16513 whole entry, looked up): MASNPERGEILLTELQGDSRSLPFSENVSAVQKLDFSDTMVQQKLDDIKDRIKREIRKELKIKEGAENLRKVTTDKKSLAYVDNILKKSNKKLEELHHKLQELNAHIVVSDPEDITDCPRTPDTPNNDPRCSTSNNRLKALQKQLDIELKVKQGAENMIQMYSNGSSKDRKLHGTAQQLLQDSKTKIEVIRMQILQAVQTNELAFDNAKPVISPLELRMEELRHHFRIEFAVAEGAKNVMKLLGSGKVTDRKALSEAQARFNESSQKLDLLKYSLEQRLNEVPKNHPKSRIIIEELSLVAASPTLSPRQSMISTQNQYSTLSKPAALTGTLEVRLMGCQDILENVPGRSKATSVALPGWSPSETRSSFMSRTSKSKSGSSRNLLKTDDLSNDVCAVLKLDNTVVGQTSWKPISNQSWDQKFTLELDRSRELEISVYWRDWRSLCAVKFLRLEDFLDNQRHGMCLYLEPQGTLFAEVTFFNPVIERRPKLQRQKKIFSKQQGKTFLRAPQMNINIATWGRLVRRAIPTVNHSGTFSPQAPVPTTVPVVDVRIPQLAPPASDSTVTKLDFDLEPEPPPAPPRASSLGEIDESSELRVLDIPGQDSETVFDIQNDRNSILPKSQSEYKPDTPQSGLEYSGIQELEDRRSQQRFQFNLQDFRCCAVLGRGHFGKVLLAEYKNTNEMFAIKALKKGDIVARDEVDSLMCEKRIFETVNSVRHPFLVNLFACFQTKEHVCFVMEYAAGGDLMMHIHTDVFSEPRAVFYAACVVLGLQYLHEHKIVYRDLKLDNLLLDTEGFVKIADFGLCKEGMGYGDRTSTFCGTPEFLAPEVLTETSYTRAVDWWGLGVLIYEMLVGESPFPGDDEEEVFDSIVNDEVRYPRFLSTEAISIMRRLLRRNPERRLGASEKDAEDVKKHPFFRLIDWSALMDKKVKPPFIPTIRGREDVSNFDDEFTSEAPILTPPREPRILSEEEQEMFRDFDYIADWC
Sequence of Serine/threonine-protein kinase pim-1 (Homo sapiens) (P11309 whole entry, looked up): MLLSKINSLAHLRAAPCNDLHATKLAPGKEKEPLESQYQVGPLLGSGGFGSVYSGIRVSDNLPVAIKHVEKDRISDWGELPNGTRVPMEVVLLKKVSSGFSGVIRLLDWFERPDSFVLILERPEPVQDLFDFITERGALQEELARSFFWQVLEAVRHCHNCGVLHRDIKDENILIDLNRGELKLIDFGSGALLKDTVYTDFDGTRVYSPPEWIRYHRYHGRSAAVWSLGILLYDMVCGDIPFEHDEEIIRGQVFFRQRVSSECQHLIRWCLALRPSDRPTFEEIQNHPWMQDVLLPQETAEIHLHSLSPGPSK
Sequence of Serine/threonine-protein kinase pim-2 (Homo sapiens) (Q9P1W9 whole entry, looked up): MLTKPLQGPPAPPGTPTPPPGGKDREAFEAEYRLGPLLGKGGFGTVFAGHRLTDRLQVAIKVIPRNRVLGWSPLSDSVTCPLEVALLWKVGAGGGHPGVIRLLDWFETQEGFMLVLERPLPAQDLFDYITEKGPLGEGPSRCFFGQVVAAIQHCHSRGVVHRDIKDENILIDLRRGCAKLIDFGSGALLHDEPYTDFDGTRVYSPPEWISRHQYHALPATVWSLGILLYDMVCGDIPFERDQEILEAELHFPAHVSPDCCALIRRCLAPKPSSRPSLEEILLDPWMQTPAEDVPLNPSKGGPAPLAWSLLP
Sequence of Tyrosine-protein kinase FRK (Homo sapiens) (P42685 whole entry): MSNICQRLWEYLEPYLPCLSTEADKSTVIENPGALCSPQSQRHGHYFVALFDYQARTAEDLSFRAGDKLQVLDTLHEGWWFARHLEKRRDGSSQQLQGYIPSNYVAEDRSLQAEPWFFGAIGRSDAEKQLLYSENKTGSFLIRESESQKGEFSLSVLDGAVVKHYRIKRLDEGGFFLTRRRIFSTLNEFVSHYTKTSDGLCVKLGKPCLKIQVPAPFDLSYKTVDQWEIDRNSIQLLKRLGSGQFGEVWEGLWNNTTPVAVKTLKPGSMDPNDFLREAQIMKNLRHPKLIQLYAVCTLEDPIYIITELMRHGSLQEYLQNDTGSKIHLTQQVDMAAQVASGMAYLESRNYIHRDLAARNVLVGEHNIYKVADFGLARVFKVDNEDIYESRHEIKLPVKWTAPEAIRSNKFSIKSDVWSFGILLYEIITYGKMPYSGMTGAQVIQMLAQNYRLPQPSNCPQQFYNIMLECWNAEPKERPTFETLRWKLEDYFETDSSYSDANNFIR
Sequence of Serine/threonine-protein kinase PLK1 (Homo sapiens) (P53350 whole entry): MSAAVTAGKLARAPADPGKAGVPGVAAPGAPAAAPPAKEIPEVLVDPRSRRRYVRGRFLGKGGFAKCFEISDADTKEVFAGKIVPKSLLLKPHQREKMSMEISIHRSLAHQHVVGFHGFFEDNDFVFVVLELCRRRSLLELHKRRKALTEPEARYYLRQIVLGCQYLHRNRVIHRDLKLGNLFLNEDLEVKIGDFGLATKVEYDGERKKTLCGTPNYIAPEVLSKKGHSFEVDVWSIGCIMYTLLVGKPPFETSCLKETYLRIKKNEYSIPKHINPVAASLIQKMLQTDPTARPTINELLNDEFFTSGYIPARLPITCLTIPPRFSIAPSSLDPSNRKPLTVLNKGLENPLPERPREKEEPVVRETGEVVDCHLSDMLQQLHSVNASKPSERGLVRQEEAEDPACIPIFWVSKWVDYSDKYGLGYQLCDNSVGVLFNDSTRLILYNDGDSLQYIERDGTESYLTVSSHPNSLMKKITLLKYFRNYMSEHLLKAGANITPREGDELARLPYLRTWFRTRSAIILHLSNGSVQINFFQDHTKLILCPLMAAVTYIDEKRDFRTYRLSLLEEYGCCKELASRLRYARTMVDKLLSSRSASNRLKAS

In the case of `Nc1nc(Nc2ccc(S(N)(=O)=O)cc2)nn1C(=S)Nc1c(F)cccc1F`, the residual activity in [1] is 32%; in [2] it was 2%; in [3], 5%; in assay [4], 2%; in assay [5], 20%; in [6], 0%. Moreover, the residual activity in assay [7] was determined as 86%; in assay [8], 31%; in assay [9], 96%; in assay [10], 77%; in assay [11], 125%; in assay [12], 95%. The residual activity in assay [13] was found to be 95%.

Consider `c1ccc(-c2n[nH]c3c2oc2ccccc23)cc1`, for which the residual activity in assay [14] is 99%; in assay [15] it was 100%; in assay [16] it was 75%; in [17], 93%; in [1], 97%; in assay [2], 58%. For the same molecule, the residual activity in [9] is 85%; in assay [10], 84%; in assay [11] it was 83%; in assay [18], 123%; in [12], 92%; in assay [13], 90%. Further, the residual activity in assay [19] is 85%; in assay [20], 67%.

Take `CCN(CC)CCCCN1c2ccccc2Oc2ccc(Cl)cc21`: the residual activity in [14] was 113%; in [15] it was 110%; in assay [16], 97%; in [17], 94%; in [1] it was 96%; in assay [2], 112%. Moreover, the residual activity in [3] worked out at 107%; in assay [4], 124%; in assay [5], 105%; in assay [6], 119%; in [7] it was 112%; in [8] it was 122%. In addition, the residual activity in [11] was 97%; in [18] it was 125%; in [12], 92%; in assay [13], 47%; in [19], 109%; in [20], 76%.

As for `N#CC(C#N)=C(N)/C(C#N)=C/c1ccc(O)cc1`, the residual activity in [2] turned out to be 92%; in assay [4] it was 117%; in assay [6], 91%; in assay [18], 118%; in [13], 88%; in [19], 79%. Besides, the residual activity in [20] came out at 36%.

On to `N#Cc1cnc2cnc(NCc3cccnc3)cc2c1Nc1ccc(F)c(Cl)c1`, for which the residual activity in assay [14] came to 4%; in assay [15], 9%; in [1], 78%; in assay [2], 101%; in assay [3], 4%; in assay [4], 3%. Further, the residual activity in [5] came to 28%; in assay [6], 22%; in [7] it was 3%; in assay [8], 2%; in assay [9] it was 27%; in assay [10], 18%. The residual activity in assay [11] worked out at 84%; in [18] it was 63%; in assay [12], 97%; in assay [13] it was 94%.

As to `Cc1cncc2cccc(S(=O)(=O)N3CCCN(C(=O)CN)C[C@H]3C)c12`, the residual activity in [14] amounted to 93%; in assay [15], 44%; in assay [16], 74%; in assay [17] it was 19%; in assay [1] it was 82%; in [2], 98%. Besides, the residual activity stood at 22% in assay [3]; 7% in [4]; 87% in [5]; 70% in assay [6]; 82% in assay [7]; 49% in [8]. For the same molecule, the residual activity stood at 100% in [9]; 84% in assay [10]; 92% in [12]; 86% in [13]; 90% in [19]; 59% in [20].

As for `Ic1cccc(CSc2nnc(-c3ccncc3)o2)c1`, the residual activity worked out at 105% in [14]; 96% in assay [15]; 88% in assay [16]; 49% in [17]; 105% in assay [1]; 117% in assay [2]. The residual activity was found to be 83% in assay [3]; 70% in [4]; 77% in [5]; 78% in assay [6]; 106% in assay [7]; 84% in [8]. For the same molecule, the residual activity worked out at 104% in [9]; 73% in assay [10]; 93% in [11]; 86% in assay [18]; 78% in assay [12]; 84% in assay [13]. Besides, the residual activity in assay [19] is 72%; in assay [20], 74%.
